# In ChEMBL document CHEMBL4513216, “Probing the Open Global Health Chemical Diversity Library for Multistage-Active Starting Points for Next-Generation Antimalarials” (ACS Infect Dis, 2020):
# Out of some 69,000 compounds screened, about 8,600 (12%) showed an effect of 50% or more. Only a selection was taken, and strong results are over-represented in it overall.
# Test system: Plasmodium berghei
# Experiment: Screen against P. berghei liver stage (PbLuc), transformed with Luciferase, at 10uM
# Assay type: functional, HepG2
# Details: tested at 10 uM
row,SMILES,INHIBITION [%]
1,COCCCNC(=O)NCc1cccn1Cc1ccccc1C,60.7
2,CN1C(=O)CCC12CCCN(Cc1nccs1)C2 (configuration not stated),59
3,O=C(CCCNc1ncccn1)Nc1cc(C(F)(F)F)c[nH]c1=O,29.15
4,O=C(c1ccncc1)N1CC[C@@H](O)[C@@H](O)[C@H](N2CCC(F)(F)CC2)C1,27.8
5,OC(c1ccccc1)c1cn(C2CCN(Cc3nccs3)CC2)nn1 (configuration not stated),18.5
6,CCn1nc(C)c(C(=O)NCc2csc(C3CC3)n2)c1C,76.3
7,O=C(CCc1nc2cc(Br)cnc2[nH]1)NCCCn1ccnc1,-7.28
8,c1cnc(Nc2cncc(C3CCCN3)n2)cn1 (configuration not stated),31.6
9,Cc1ccnc(NC(=O)CCNC(=O)c2ccccc2Cl)c1,30.2
10,Cn1ccnc1CNC(=O)N(CCCO)C1CCc2ccccc21 (configuration not stated),8.05
11,Cc1cccc(CN(Cn2nc(C)c3c(C)onc3c2=O)C2CC2)c1,-18.9
12,CSc1nccc(N2CCN(C)C3(CCNC(=O)CC3)C2)n1 (configuration not stated),-17.7
13,CNCc1n[nH]c(=O)n1-c1cccc(Cl)c1Cl,25.1
14,CCn1cc(NC(=O)CN2CCC(Oc3ccccc3C)CC2)c(C)n1,-0.275
15,CN(C)CCNC(=O)CCn1ncc2c(Cl)cccc21,55.7
16,Cc1noc(C)c1CN1C[C@@H]2COC[C@@H](CC(=O)N3CCCCO3)[C@@H]2C1,41.6
17,COc1ccc(C(=O)NS(=O)(=O)c2cc(Cl)sc2Cl)cc1OC(F)F,27.7
18,Cc1ccc(N2CCc3sc(C(=O)N4CCOCC4)cc32)nn1,-34
19,Cc1cc(CNCc2c(C(C)C)nn(C)c2N2CCOCC2)no1,28.8

row,SMILES,INHIBITION [%]
1,Cc1cccc(OC2CCN(C(=O)NCc3cc[nH]n3)CC2)c1C,88.4
2,CN(C)c1nc(N)nc(CN2CCCC(c3ccccc3)CC2)n1 (configuration not stated),57.8
3,Cc1nc(C)n(CC2CN(CCOc3ccccc3F)CCO2)n1 (configuration not stated),53.8
4,Cc1ccc2c(c1)c(C)cc(=O)n2CCC#N,11.2
5,Cc1ccccc1CN1CCN(C(=O)c2cnc(C3CC3)[nH]c2=O)CC1,27.5
6,CC(C)N(CCO)C(=O)C1CCC(=O)N(CCc2ccc(Cl)cc2)C1 (configuration not stated),26.6
7,O=C(Cc1ccc2c(c1)OCO2)N1CCN(c2ccncc2)CC1,49
8,CC(C)(C)C(=O)NCCn1ccc(-c2ccccn2)n1,-43.7
9,CNC(=O)c1ccc(OC2CCN(S(C)(=O)=O)CC2)c(Cl)c1,-22.1
10,Cc1cccc(C(=O)N2C[C@@H]3OCCN(C(C)C)[C@@H]3C2)n1,18.8
11,CCOc1ncccc1CNC(=O)c1c(C)oc(C)c1C,29.75
12,COC(C(=O)N1CCN(Cc2noc(C)n2)CC1)c1ccccc1 (configuration not stated),53.8
13,CCOc1ccc2[nH]c(=O)c(CN3CCCC(CO)(CO)C3)cc2c1,-46.4
14,O=C(COc1ccccc1Br)N1CCOc2ccncc21,9.35
15,CC(O)CNc1c(NCc2ccco2)c(=O)c1=O (configuration not stated),18.2
16,Cc1cc(C)c(C(=O)N2CCCC(O)(CN3CCCC3)C2)cc1C (configuration not stated),34.9
17,Cc1cc(C(=O)NCCc2nc3c(s2)CCCC3)n(C)n1,68
18,Cn1cc(CN2CCCC23CCN(Cc2nccn2C)CC3)cn1,8.67
